Only some compounds are listed: those with a hit (about 5.2% of all), similar ones and a draw of the others.
Sfp inh: Sfp phosphopantetheinyl transferase inhibition; Potency, µM, inactives show largest response in the series, negative = inhibition, usual class: inhibitors; Q9F4F7; 3.5% of 310,000 active; Biochemical Sfp PPTase activity, qHTS;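 further: the enzyme is Sfp with the accession as filed and its product quenches rhodamine fluorescence; potency means the concentration at half of the fitted maximal effect; 0% = enzyme reaction without inhibitor and -100% = no enzyme wells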
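Step 1, compound plus 15 nM Sfp-PPTase, 15 min, room temperature. Step 2, add rhodamine-CoA (5 uM) and BHQ-2-YbbR (12.5 uM). Step 3, read 525/598 nm fluorescence at 0 and 30 min.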
Tau ThT inhib: tau fibrillization inhibition (ThT binding); P10636; recombinant tau K18 P301L, heparin-induced fibrillization, ThT fluorescence; Potency, µM (doses to about 57.4 µM), for the others: top-dose activity, negative = inhibition, hits mostly inhibitors; 2.1% of 270,000 active; AID 1460; further: potency means the concentration at half of the fitted maximal effect; nearly all actives have a fitted effect of over 55% in size
Target sequence (P10636 561-689 P618L limits assumed): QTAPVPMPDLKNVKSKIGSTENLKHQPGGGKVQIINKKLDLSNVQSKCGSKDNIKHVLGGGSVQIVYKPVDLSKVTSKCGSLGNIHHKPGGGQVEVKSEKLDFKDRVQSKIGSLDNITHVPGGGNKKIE
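Using a mix of unlabeled (15 uM) and Alexa 594-labeled (0.24 uM) tau K18 P301L, heparin-triggered fibrillization over 6 hr at 37 C was scored by ThT fluorescence.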
Tau fibril FP: tau fibrillization inhibition (FP); K18 P301L tau heparin fibrillization, Alexa594 FP, 6 h; P10636; AID 1468; 0.39% of 280,000 active; Potency, µM (doses to about 57.7 µM), inactives show top-dose activity, negative = inhibition, hits mostly inhibitors; further: potency means the concentration at half of the fitted maximal effect; nearly all actives have a fitted effect of over 55% in size
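FP of Alexa 594-tau after heparin (20 uM) induction. Substrate: human K18 P301L, 15 uM unlabeled, 0.24 uM labeled. Buffer 100 mM sodium acetate pH 7. 6 hr, 37 C.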
Coupling enz: inhibits coupling enzyme system, counter-screen for aldolase hits. 0.67% of 290,000 active. coupling enzyme system counterscreen, AmpLite Red fluorescence. AID 2472. activity change, negative = inhibition, % at 58.2 µM, hits read low; in the data active means activity change below about -30%
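First, compound is pin-transferred into glyceraldehyde-3-phosphate coupling-enzyme reagent at 57.5 uM final and held 10 min at RT. Next, substrate, coupling system and AmpLite Red are added. After 20 min RT, fluorescence (525/598 nm) is read.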
Tau fluor cs: counter-screen for tau fibril formation inhibitors; tau K18 P301L (four-repeat tau fragment) Alexa594 fluorescence, heparin fibrillization; Potency, µM (doses to about 57.7 µM), for the others: at the highest dose activity change, negative = decrease; 0.93% of 280,000 active; further: potency means the concentration at half of the fitted maximal effect; nearly all actives have a fitted effect of over 55% in size
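Human K18 P301L tau (15 uM unlabeled plus 0.24 uM Alexa 594-labeled, final) in 100 mM sodium acetate pH 7 was mixed with compound and 20 uM heparin and incubated 6 hr at 37 C.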
* = called active by the depositor; ? = inconclusive; / = not tested or not shown; [ ] = remark or other dose. Unless noted, the call rests on the fitted dose curve; in most records, active means well fitted curve in the direction sought with a large enough effect; inconclusive means small, poorly fitted or top-dose-only effect, or another doubt; inactive means no such curve, though single readings can be large; an effect the other way counts as inactive or inconclusive. Unless noted, on the % scale 0 is the no-effect control and ±100 the full control effect.

SMILES	Sfp inh	Tau ThT inhib	Tau fibril FP	Coupling enz	Tau fluor cs
CCc1ccccc1N1CSC2=C(C#N)C(c3ccccc3F)CC(=O)N2C1 (stereo not given)	1.1µM*	28µM*	?	-19	-18%
CCN(c1ccccc1)c1cc2ccccc2c(=O)[nH]1	-10%	/	/	-34*	/
O=C(Nc1ccccc1)Nc1ccc(S(=O)(=O)N2CCCCC2)cc1	-4%	12%	32µM*	0	16µM*[quencher]
CC1(C(=O)NC2CCCCC2)Cc2ccccc2C(=O)N1Cc1ccccc1Cl (stereo not given)	/	-9%	-5%	/	-7%
COc1cc(C)c(N)cc1C(C)C	27%	-6%	-4%	1	-5%
CC(C)(C)NC(=O)CSc1nc2ccccc2n1-c1ccccc1	50µM*	-22%	-5%	1	-17%
Cn1c(=O)c2c([nH]c(=S)n2CCCc2ccccc2)n(C)c1=O	50µM*	/	/	0	/
COc1ccc(C(C)C)cc1S(=O)(=O)NCCc1c(C)[nH]c2ccc(C)cc12	/	?	?	/	10µM*[quencher]
COC(=O)Cc1ccc(NC(=S)NCCSc2ccc(Cl)cc2)cc1	23%	-14%	?	-1	7.9µM*[quencher]
CC(=O)Nc1nc2n(n1)C(c1ccc(Cl)cc1)C=C(C)N2 (stereo not given)	56µM*	-9%	-3%	3	-12%
COc1coc(C(O)C[N+](=O)[O-])cc1=O (stereo not given)	32µM*	?	-3%	2	-4%
S=c1[nH]nc(-c2ccncc2)n1/N=C/C=C/c1ccco1	45µM*	?	-4%	-10	-23%
C=CCNC(=S)/C(=C(/[O-])c1ccc([N+](=O)[O-])cc1)[n+]1ccccc1	4%	?	?	-5	-18%
CC(C)c1ccc(C2C3CSCC=C3C(C#N)=C(N)C2(C#N)C#N)cc1 (stereo not given)	-6%	?	-9%	-2	-22%
CCc1nc(Nc2ccc(N3CCN(C(C)=O)CC3)cc2)c2oc3ccccc3c2n1	?	13µM*	16%	-23	?
CCCCCCC(=O)N(O)C1CC(=O)N(c2ccc(C)cc2)C1=O (stereo not given)	20µM*	?	15%	2	1%
COc1ccccc1/C=C/C=N/N1CCN(Cc2ccc(Cl)cc2)CC1	-22%	?	11%	3	-25%
O=C(Nc1cc(S(=O)(=O)N2CCOCC2)ccc1N1CCCC1)c1cccnc1Cl	3%	-5%	15%	8	0%
CC#CCN1c2ccccc2[C@]23C[C@@H](C(=O)OC)N(S(=O)(=O)c4ccc([N+](=O)[O-])cc4)C2=NC(C(=O)OC)=C(C(=O)OC)[C@H]13	1%	-13%[11.5 µM]	0%[11.6 µM]	0	-24%[11.6 µM]
CCn1c2c(c(=O)n3ncc(C(=O)N4CCN(c5ccc(Cl)cc5)CC4)c13)CN(Cc1ccc(OC)cc1)CC2	/	-16%	4%	/	-5%
Cc1ccc(-n2c(SCC(=O)NCC3CCCO3)nnc2-c2ccoc2C)cc1 (stereo not given)	16%	0%	0%	2	-1%
COc1ccc(-c2noc(CCC(=O)O)n2)cc1	4%	-1%	-7%	3	-7%
CC(C)OCCCNC1=C(Cl)C(=O)c2ccccc2C1=O	?	13µM*	7%	-10	?
CCCS(=O)(=O)c1nc(S(=O)(=O)c2ccc(C)cc2)c(NCc2ccccc2Cl)s1	/	0%	-10%	/	-22%
O=C(OCc1ccccc1)c1cn(-c2ccccc2)nc1-c1ccncc1	89µM*	-9%	-1%	0	-13%
SMILES	Sfp inh	Tau ThT inhib	Tau fibril FP	Coupling enz	Tau fluor cs
N[C@@H](COC(c1cccc(F)c1)c1ccccc1OCc1ccccc1)C(=O)O (stereo not given in full)	-14%	/	/	-3	/
[O-]/C(=C(\C(=S)Nc1ccccc1F)[n+]1ccccc1)c1ccc(-c2ccccc2)cc1	18µM*	?	-9%	-1	-21%
O=[N+]([O-])c1ccc(Oc2cccc3cccnc23)c(Cl)c1	-17%	/	/	-37*	/
Cc1ccc(/C=N/Nc2nc(C)cc(C)n2)cc1	79µM*	-14%	0%	1	-6%
CCOc1ccccc1CNC(=O)c1ccc(NC(=O)N2CCSc3ncccc32)cc1	/	-3%	-5%	/	-16%
Cc1cccc(C)c1NC(=O)CN(C)S(=O)(=O)c1ccc2[nH]c3c(c2c1)CCCC3	/	2%	17%	/	?
CCN(C(=O)c1cc2c(s1)-c1c(C)cccc1OC2)c1cc(C)ccc1C	/	?	-1%	/	-27%
COc1ccc(-c2cn(-c3ccc(C)cc3)c(S(=O)(=O)CC(=O)Nc3ccccc3)n2)cc1	/	-9%	-16%	/	-29%
COc1cc(OC)c(OC)cc1/C=N/N(C)c1ccccc1	?	?	?	-3	16µM*[quencher]
N#CCCn1c(=O)c(-c2ccc(Cl)cc2)nc2cnc(N3CCNCC3)nc21	-19%	/	/	3	/
CN1CCN(CC(=O)Nc2ccc(S(=O)(=O)N(C)C)cc2)CC1	56µM*	/	/	0	/
Nc1ccc(O)cc1C(=O)OCC(=O)c1ccc(C2CCCCC2)cc1	-20%	?	-1%	-3	13µM*[quencher]
Cc1cc(C)c(S(=O)(=O)NCC2CCC(C(=O)NCCc3ccccc3)CC2)c(C)c1 (stereo not given)	/	-14%	-6%	/	-4%
S=c1[nH]nc(-c2cc(-c3ccccc3)n[nH]2)n1/N=C/C(Br)=C/c1ccccc1	?	18µM*	?	1	?
COc1ccc(OC)c(CCNC(=O)Cn2sc3nc(C)cc(C)c3c2=O)c1	1.4µM*	11µM*	?	3	-29%
O=C(C1CCN(S(=O)(=O)c2cccc3nonc23)CC1)N1CCN(c2ccc(F)cc2)CC1	/	-15%	?	/	-20%
O=C(O)CCN1C(=O)/C(=C\c2cccc(OCC(=O)Nc3ccc(Cl)cc3)c2)SC1=S	-4%	13µM*	-4%	13	-16%
S=c1[nH]nc(-c2ccccn2)n1/N=C/c1ccco1	45µM*	-6%	5%	4	-5%
Cc1cc(C)cc(NC(=O)C(=O)NCC(c2ccc3c(c2)OCO3)N2CCN(C)CC2)c1 (stereo not given)	/	-6%	-1%	/	-5%
O=c1[nH]c2ccc(NCc3ccccc3F)cc2[nH]1	/	?	-7%	/	-24%
Cc1ccc2ccc3ccc(C)nc3c2n1	2%	/	/	-1	/
Cc1ccc(C)c(N2CCN(c3nc4ccccc4c4nc(CCn5nc(C)cc5C)nn34)CC2)c1	/	7%	4%	/	4%
O=C(NCCC(=O)N1CCNC1=O)OCc1ccccc1	50µM*	-1%	4%	0	-3%
Cc1ccc(S(=O)(=O)Nc2cc3c(cc2N2CCOCC2)n(C)c(=O)c(=O)n3C)cc1	-2%	/	/	/	/
O=C(Cn1c(=O)n(Cc2nc(-c3ccccc3)no2)c(=O)c2cc3c(cc21)OCO3)Nc1ccc(Cl)cc1	/	24%	20µM*	/	-11%

Screening results (PubChem)
